Data: PubChem BioAssay AID2314 (National Center for Advancing Translational Sciences (NCATS), 2010)
The campaign covered roughly 300,000 compounds. About 37,000 (12%) were called active. Cut-off read from the data, not from the text of the source: active = max response mostly above about 13% (no sharp cut-off); inactive = mostly below about 14%. The full list was thinned out, with actives kept by preference.

assay: Cycloheximide Counterscreen for Small Molecule Inhibitors of Shiga Toxin; conditions: cell reporter, cycloheximide protein synthesis inhibition counterscreen; stronger effect = higher value; note: read at 38.3 µM for the half of the compounds with a filed dose; 0% is about no effect

Q: With `CCc1c(C)nc(N)n2c(SCC(=O)NC3CCCCC3)nnc12` as the compound, how does the max response read?
A: 11.5% (inactive)

Q: For `CC(C)(C)SCCSC1=CC(=O)CC(c2ccccc2)C1` (stereo not drawn), which max response is on record?
A: 48.7% (active)

Q: Which max response does the source give for `Cc1cc(C(=O)OCC(=O)Nc2nccs2)c2ccccc2n1` here?
A: -4.23% (inactive)

Q: For `CC(=O)Oc1ccc(N(C(C)=O)S(=O)(=O)c2ccc3ccccc3c2)cc1Br`, which max response is on record?
A: -1.7% (inactive)

Q: For `CC(=O)Nc1ccc(C(=O)/C=C/c2ccc[nH]2)cc1`, which max response is on record?
A: 49.8% (active)

Q: For `Cc1nc(N2CCC(C)CC2)c2c(C)c(C(=O)Nc3cc(F)ccc3C)sc2n1`, which max response is on record?
A: 4.36% (inactive)

Q: With `O=[N+]([O-])c1ccc2c(c1)Nc1nc3ccccc3nc1N2` as the compound, how does the max response read?
A: 22.7% (active)

Q: Which max response does the source give for `COc1ccc(OC)c(Nc2nc3ccccc3n3cnnc23)c1` here?
A: -2.88% (inactive)

Q: With `Cn1c(=NC(=O)c2ccco2)sc2cccc(F)c21` as the compound, how does the max response read?
A: 72.9% (active)

Q: For `COc1ccc(C(=O)NCC(=O)N/N=C/c2ccc([N+](=O)[O-])o2)cc1OC`, which max response is on record?
A: 8.64% (inactive)

Q: For `COc1ccccc1C(=O)NC(=S)NC12CC3CC(CC(C3)C1)C2`, which max response is on record?
A: 13.4% (inactive)

Q: With `Cc1ccc(NC(=O)CCC(=O)N/N=C/c2ccco2)c(C)c1` as the compound, how does the max response read?
A: -1.51% (inactive)

Q: Which max response does the source give for `O=C(NCN1CCN(CCO)CC1)c1cnccn1` here?
A: -4.08% (inactive)

Q: With `COc1ccc(C(=O)NCCNc2ccc([N+](=O)[O-])cn2)cc1` as the compound, how does the max response read?
A: 4.73% (inactive)

Q: For `Cn1nccc1C(=O)NC1CCCc2c1cnn2-c1ccc(F)cc1F` (stereo not drawn), which max response is on record?
A: -0.526% (inactive)

Q: For `O=C(/C=C/c1ccc(OCc2c(F)cccc2Cl)cc1)N1CCOCC1`, which max response is on record?
A: 27.3% (active)

Q: Which max response does the source give for `CC(NC(=O)COc1ccccc1)C(=O)NC1=NCCS1` (stereo not drawn) here?
A: 4.07% (inactive)

Q: With `Cc1ccc(S(=O)(=O)c2c[nH]c3ccc(C)cc3c2=O)cc1` as the compound, how does the max response read?
A: -2.63% (inactive)

Q: With `CC(=O)NCCc1nc2cc(NC(=O)c3ccccc3)ccc2n1C` as the compound, how does the max response read?
A: 20.2% (inactive)

Q: Which max response does the source give for `CCOC(=O)N1CCC(NC(=O)c2ccc3nc(N4CCOCC4)sc3c2)CC1` here?
A: -1.55% (inactive)

Q: For `CCOc1ccc(NS(=O)(=O)c2cc(C)c(C)cc2C)cc1`, which max response is on record?
A: 0.868% (inactive)

Q: Which max response does the source give for `CN(C)CCNC(=O)c1[nH]nc2c1CCc1ccccc1-2` here?
A: 41.8% (active)

Q: For `CS(=O)(=O)N1CCCC(C(=O)Nc2ccccc2C(F)(F)F)C1` (stereo not drawn), which max response is on record?
A: 0.965% (inactive)

Q: For `O=C(O)c1ccc(/C=N/Nc2nc(N3CCCCC3)nc(N3CCCCC3)n2)cc1`, which max response is on record?
A: -2.21% (inactive)

Q: For `CCN(C(=O)COC(=O)c1ccc(COc2ccc3c(C)cc(=O)oc3c2)cc1)C1CCS(=O)(=O)C1` (stereo not drawn), which max response is on record?
A: 21.1% (active)

Q: For `CC(=O)Cc1nsc(NC(=O)c2ccc(Cl)cc2Cl)n1`, which max response is on record?
A: 27.8% (inactive)

Q: For `COc1ccccc1Nc1ncc(C(C)=O)c(C)n1`, which max response is on record?
A: 17% (active)

Q: With `COC(=O)c1cccc([N+](=O)[O-])c1CS(=O)(=O)c1ccc(C)cc1` as the compound, how does the max response read?
A: 1.48% (inactive)

Q: For `COc1cccc(NC(=O)NCc2ccc(F)cc2)c1`, which max response is on record?
A: 10.4% (active)

Q: Which max response does the source give for `O=C(O)c1ccccc1C(=O)Nc1ccccc1[N+](=O)[O-]` here?
A: 0.991% (inactive)

Q: Which max response does the source give for `Cc1ccc(C(=O)Cn2cc([N+](=O)[O-])nc2C)cc1` here?
A: -1.83% (inactive)

Q: With `O=C(COC(=O)c1ccc(F)cc1)Nc1nc2ccc([N+](=O)[O-])cc2s1` as the compound, how does the max response read?
A: 0.781% (inactive)

Q: With `COc1ccc(Nc2cc(=O)oc3ccccc23)cc1` as the compound, how does the max response read?
A: -1.7% (inactive)

Q: Which max response does the source give for `Oc1ccc(CN2CCN(c3ncccn3)CC2)cc1` here?
A: -3.1% (inactive)

Q: With `COc1ccc(OCC(O)CN(C)C(=O)C(C)Oc2ccccc2)cc1` (stereo not drawn) as the compound, how does the max response read?
A: -1.78% (inactive)

Q: Which max response does the source give for `CCCC[C@H]1COCCS(=O)(=O)N1Cc1cccc(Cl)c1` here?
A: 0.203% (inactive)

Q: For `CC(C(=O)NCC1CCCCC1)N(C)Cc1cccc(Cl)c1` (stereo not drawn), which max response is on record?
A: -4.34% (inactive)

Q: For `Cc1cnc(C(=O)OCc2c(C)cc(C(C)(C)C)cc2C)cn1`, which max response is on record?
A: -3.25% (inactive)

Q: With `O=C(Nc1cccc(Cl)c1)C1CCCN(c2cnccn2)C1` (stereo not drawn) as the compound, how does the max response read?
A: 5.49% (inactive)

Q: With `Cc1nn(Cc2ccc(Cl)cc2)c(Cl)c1/C=N/NC(=O)CNc1ccccc1F` as the compound, how does the max response read?
A: -0.244% (inactive)

Q: For `COc1cccc(-c2cc(C(=O)N3CCN(c4ccccc4OC)CC3)no2)c1`, which max response is on record?
A: 7.23% (inactive)

Q: With `CC(C)C(=O)N1CCC2(CC1)Oc1ccc(F)cc1C(=O)C21CC(c2ccccc2)=NO1` (stereo not drawn) as the compound, how does the max response read?
A: -2.77% (inactive)

Q: Which max response does the source give for `Nc1nonc1-n1nnc(C(=O)N/N=C\c2ccncc2)c1CN1CCCCC1` here?
A: -1.14% (inactive)

Q: For `COc1ccc(-c2nnc(NC(=O)CS(=O)(=O)c3ccc(Cl)cc3)o2)c(OC)c1`, which max response is on record?
A: 13.7% (inactive)

Q: For `O=S(=O)(c1ccc(Cl)cc1)c1nc(-c2ccco2)oc1N1CCCCC1`, which max response is on record?
A: 3.16% (inactive)

Q: For `CCc1cccc2c(=O)c(C(=O)NCCCOC)c[nH]c12`, which max response is on record?
A: -0.768% (inactive)

Q: With `CCOc1ccccc1N1C(=O)CC(Sc2nccc(C)n2)C1=O` (stereo not drawn) as the compound, how does the max response read?
A: 0.743% (inactive)

Q: Which max response does the source give for `COc1ccccc1OCCNc1cc(N2CCOCC2)ccc1[N+](=O)[O-]` here?
A: 24.7% (active)

Q: With `CSc1ccccc1NC(=O)c1cc(Cl)sc1Cl` as the compound, how does the max response read?
A: 2.39% (inactive)

Q: With `COc1ccc(NC(=O)C2=CC(c3ccc(OC)c(OC)c3)=NS(=O)(=O)N2C)cc1` as the compound, how does the max response read?
A: -6.05% (inactive)

Q: Which max response does the source give for `COC(=O)/C(=C\Nc1ccccc1)NC(=O)c1ccc(Cl)cc1Cl` here?
A: 16.3% (inactive)

Q: For `Cc1cccc(N(C(=O)c2sc(C)nc2C)C(C(=O)NCC2CCCO2)c2ccccc2)c1` (stereo not drawn), which max response is on record?
A: -2.65% (inactive)

Q: For `CC(C)NC(=O)N1CCN(c2ccncc2S(=O)(=O)N2CCCCC2)CC1`, which max response is on record?
A: 0.305% (inactive)

Q: For `O=C(CCc1nnc2ccc(NCc3ccco3)nn12)Nc1cc(F)ccc1F`, which max response is on record?
A: -2.19% (inactive)

Q: With `Cc1ccc(-c2c3c(=O)n(C)c(=O)n(C)c3cn2-n2cnnc2)cc1` as the compound, how does the max response read?
A: 0.742% (inactive)

Q: Which max response does the source give for `O=C(Nc1nnc(CCc2ccccc2)s1)C1CCCO1` (stereo not drawn) here?
A: 14.8% (active)

Q: For `O=C(O)c1ccc(NC(=O)c2ccc(COc3ccc(Cl)cc3)o2)cc1`, which max response is on record?
A: 2.26% (inactive)

Q: Which max response does the source give for `C/C(N)=C(/C#N)C(=O)COC(=O)C1=NN(c2ccccc2)C(=O)CC1` here?
A: -5.97% (inactive)

Q: For `COc1cccc(Cn2cc(/C=N/NC(=O)c3cc(O)cc(O)c3)c3ccccc32)c1`, which max response is on record?
A: 7.8% (inactive)

Q: For `Cc1cc([N+](=O)[O-])ccc1NC(=O)C1CCCO1` (stereo not drawn), which max response is on record?
A: 3.91% (inactive)

Q: With `CC(C)(C)OC(=O)NNc1c2ccccc2nc2ccccc12` as the compound, how does the max response read?
A: 11.3% (active)

Q: Which max response does the source give for `COc1ccc(N2C(=O)CC(Sc3n[nH]c(-c4ccc(C)cc4)n3)C2=O)cc1` (stereo not drawn) here?
A: -1.55% (inactive)

Q: With `Cn1c(=O)c([N+](=O)[O-])c(Oc2ccccc2)c2ccccc21` as the compound, how does the max response read?
A: -2.35% (inactive)

Q: With `O=C(O)c1cc(S(=O)(=O)N(Cc2ccccc2)c2cccc(C(F)(F)F)c2)ccc1Cl` as the compound, how does the max response read?
A: -2.82% (inactive)

Q: With `CNc1ccc(NC(C)=O)cc1[N+](=O)[O-]` as the compound, how does the max response read?
A: -1.59% (inactive)

Q: With `COc1ccc(C2=NOC3(CC(=O)N(c4ccc(C)cc4)C3=O)C2)cc1` (stereo not drawn) as the compound, how does the max response read?
A: 14.2% (inactive)

Q: With `Cc1ccccc1-c1nc(C#N)c(NCc2ccco2)o1` as the compound, how does the max response read?
A: 8.49% (inactive)

Q: With `CC(C)(C)C(=O)NC1CC2CCCC(C1)N2C(=O)Nc1ccccc1F` (stereo not drawn) as the compound, how does the max response read?
A: -1.8% (inactive)

Q: For `Cc1nnc(NC(=O)CCCOc2ccccc2)s1`, which max response is on record?
A: -3.73% (inactive)

Q: Which max response does the source give for `Cc1cc(=O)oc2cc(OC(C)C(=O)NCCc3ccc(S(N)(=O)=O)cc3)ccc12` (stereo not drawn) here?
A: -2.25% (inactive)

Q: For `CC(NC(=O)CCCC1CCCCC1)c1ccc(S(N)(=O)=O)cc1` (stereo not drawn), which max response is on record?
A: -1.75% (inactive)

Q: Which max response does the source give for `Cc1cccc(N=Nc2c(O)[nH]c3ccc(F)cc23)c1` here?
A: 49% (active)

Q: For `CC(C)c1ccc(NC(=S)NNc2ccc(Cl)c(C(=O)O)c2)cc1`, which max response is on record?
A: 38% (active)

Q: Which max response does the source give for `Cn1c(=O)[nH]c(=O)c2c1nc(N1CCN(CCO)CC1)n2CCSc1nc2ccccc2s1` here?
A: -5.89% (inactive)

Q: Which max response does the source give for `COc1ccc(OCc2cccc(C(=O)N3CCCC3)c2)cc1` here?
A: 59.3% (active)

Q: Which max response does the source give for `O=c1[nH]cccc1-c1nc2ccccc2n1Cc1ccc(Cl)cc1` here?
A: -10.6% (inactive)

Q: Which max response does the source give for `C=CCSc1nc2ccccc2[nH]1` here?
A: 12.4% (inactive)

Q: Which max response does the source give for `COC(=O)c1[nH]c2ccccc2c1NC(=O)CN1CCCc2ccccc21` here?
A: 13.2% (inactive)

Q: With `O=C(NC(=S)Nc1ncccn1)c1ccccc1Br` as the compound, how does the max response read?
A: 14.4% (active)

Q: Which max response does the source give for `Cc1ccc(CSc2nc(-c3ccccc3)c(C#N)c(=O)[nH]2)cc1` here?
A: -11.1% (inactive)

Q: For `CCOc1ccccc1CN1CCN(C2CCC2)CC1CCO` (stereo not drawn), which max response is on record?
A: -0.61% (inactive)

Q: Which max response does the source give for `CNS(=O)(=O)c1cccc(C(=O)NC2CCCc3ccccc32)c1` (stereo not drawn) here?
A: -2.97% (inactive)

Q: With `COc1ccc2c(c1)C(c1cccs1)=NNC(c1cccnc1)=N2` as the compound, how does the max response read?
A: 18.1% (inactive)

Q: Which max response does the source give for `COc1ccccc1N1CCN(C(=O)CSc2nnc(-c3ccoc3C)o2)CC1` here?
A: -1.64% (inactive)

Q: For `Cc1ccc(CNC(=O)Cc2cn(C)c3ccccc23)cc1`, which max response is on record?
A: 11.6% (inactive)

Q: With `COc1cccc(CNC(=O)CCC2CCCN(C(=O)c3ccc(F)c(Cl)c3)C2)c1` (stereo not drawn) as the compound, how does the max response read?
A: 0.816% (inactive)

Q: For `O=C(N/N=C/c1cccc(OC(=O)c2ccc([N+](=O)[O-])cc2)c1)c1cccnc1`, which max response is on record?
A: -7.61% (inactive)

Q: Which max response does the source give for `Cc1ccccc1Cn1c2ccccc2c2cnn(CC(=O)NCc3ccco3)c(=O)c21` here?
A: 1.52% (inactive)

Q: Which max response does the source give for `COc1ccc(-c2nc(CS(=O)CC(=O)NCc3ccccc3)c(C)o2)cc1OC` (stereo not drawn) here?
A: 4.98% (inactive)

Q: Which max response does the source give for `Cn1c(=O)n(C)c2cc(C(=O)Nc3ccc4c(c3)OCO4)ccc21` here?
A: 21.7% (active)

Q: Which max response does the source give for `CCCC1=Nc2cc(C(=O)NCCN3CCCC3)ccc2Sc2ccccc21` here?
A: -5.31% (inactive)

Q: For `Cc1cccc(N2C(=O)c3ccc(C(=O)Nc4cccc(C(=O)O)c4)cc3C2=O)c1`, which max response is on record?
A: 10.2% (inactive)

Q: Which max response does the source give for `CCSc1nc2sc3c(c2c(=O)n1-c1ccc(C)cc1)CCN(C)C3` here?
A: -1.97% (inactive)
